# Reference: the supplement of paper PMC8728848
# The sample as a whole holds a higher share of the strongest signals than the screen did.
# B1: Epa1-NP-mutant-D229G (Candida glabrata), Q6VBJ0 (protein)
# chain: MILNPALFLNKCVCIYTTLILLLLTNGGYATSSNDISLASKDPTTFPLGCSPDITTPKKGLSMELYSYDFRKKGSYPCWDAAYLDPNYPRTGYKSHRLLAKVDGVTGNINFYYHATKGCTPQLGHLPASYNYPKPLTMTNFTMLLYGYFRPKVTGFHTFTISADDLLFVNFGAGNAFDCCRRDSSADHFGNYQAYAIWGSKTAKDELTVHLDAGVYYPIRLFYNNREYGGALSFTFKTESNENTVSDFSEYFFSLDDTEEGCPGLISYDSSCASVKTSKIIGIDYHTETPNENLVPITKTIYHLGIPCTGTTTTPLCGSGFYDPLANKCVTINTSSTSSVTKTTSHTTSKEVSFHSSISSQKTLIPKSIPSPYGPIKSQSIPTEMETSSEISSSEYAFSDVISTPSHSPYTKKHSSLNSSSYTSTVIHSLTSYSISQGIFSTSLSEQNITSKSSTDKFSTATSMSNNITQSSIIISQFSTNNENYTTTSMHTSSDKISTETLNNSISTTTSILFSNSSTILKNNTTIISSDKDTHYHPVNPTIVCSTNKTEIICASITQPSISNSNNHWSSSVLKFNSTTVRSTLPSSAGSNETSINVPFSSSTESNTSTSSTSTSNSKMVRSTLPSSAGSNETSISVPFSSSTESNTSTSSTSTSNSKMVRSTLPSSAGSNETSINVPFSSSTESNTSTSSTSTSNSKTVRSTPFSSAGIIMTSLSQRNNKSASSYASSNSKCYNTADSCRKVHSTPSYLLTSSYTSEGVDYDCSLVSTKLKINDTNCVNNKHTTKSCLKTSVTTTIPTLEIKTARKSSSNTIGLHSYPTSSPNKSISSAPIIGYISSFKTIKTASPSYQTSDLTTITTITSLNNPGSTAVENTHESNDKSRKTSSNDISSKHSVIKETKDAVESSNKSHQTNTLKCSSIIIASSSHNSYESLGGTTLTLTLSKVYSPQNNDTLPFLEISEVNPSRTVLPESSKMMQYLTSTEERNKTARNTIATNIVSISTFHFEGEGNAIRMGYTQLLLMLIGIIVMNIGT
# Legend:
# Assay in all cases: glycan array binding signal (z-score within array); higher = stronger binding
# Details in all cases: glycan notation: IUPAC condensed, linker removed; mutation: D229G
# [1] = molecular target: Fuc(a1-2)Gal(b1-3)GlcNAc(b1-2)Man(a1-3)[Fuc(a1-2)Gal(b1-3)GlcNAc(b1-2)Man(a1-6)]Man(b1-4)GlcNAc(b1-4)GlcNAc
# Method in brief: (§1)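 Arrays were curated from the Consortium for Functional Glycomics database, 3228 in total, and kept only where the protein sequence was available. Binding is expressed as a within-array Z-score. This score was averaged across arrays of the same protein sequence at different concentrations or buffers and across linkers, and negative values can be read as non-binding.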
# [2] = molecular target: Fuc(a1-2)Gal(b1-3)GlcNAc(b1-3)GalNAc
# Method in brief: as §1
# [3] = molecular target: Fuc(a1-2)Gal(b1-3)GlcNAc(b1-3)[Gal(b1-4)GlcNAc(b1-6)]Gal(b1-4)Glc
# Method in brief: as §1
# Fuc(a1-2)Gal(b1-4)GlcNAc = molecular target: Fuc(a1-2)Gal(b1-4)GlcNAc
# Method in brief: as §1
# [4] = molecular target: Fuc(a1-2)Gal(b1-4)GlcNAc(b1-3)Gal(b1-4)GlcNAc(b1-3)Gal(b1-4)GlcNAc
# Method in brief: as §1
# [5] = molecular target: Fuc(a1-2)Gal(b1-4)[Fuc(a1-3)]GlcNAc(b1-3)Gal(b1-4)[Fuc(a1-3)]GlcNAc
# Method in brief: as §1
# [6] = molecular target: Fuc(a1-2)Gal3S(b1-4)GlcNAc
# Method in brief: as §1
# Fuc(a1-2)Gal6S(b1-4)Glc = molecular target: Fuc(a1-2)Gal6S(b1-4)Glc
# Method in brief: as §1
# [7] = molecular target: Fuc(a1-2)[Gal(a1-3)]Gal(b1-3)GlcNAc(b1-2)Man(a1-3)[Fuc(a1-2)[Gal(a1-3)]Gal(b1-3)GlcNAc(b1-2)Man(a1-6)]Man(b1-4)GlcNAc(b1-4)GlcNAc
# Method in brief: as §1
# [8] = molecular target: Fuc(a1-2)[Gal(a1-3)]Gal(b1-3)GlcNAc(b1-6)GalNAc
# Method in brief: as §1
# [9] = molecular target: Fuc(a1-2)[Gal(a1-3)]Gal(b1-4)GlcNAc(b1-2)Man(a1-3)[Fuc(a1-2)[Gal(a1-3)]Gal(b1-4)GlcNAc(b1-2)Man(a1-6)]Man(b1-4)GlcNAc(b1-4)GlcNAc
# Method in brief: as §1
# [10] = molecular target: Fuc(a1-2)[Gal(a1-3)]Gal(b1-4)GlcNAc(b1-6)GalNAc
# Method in brief: as §1
# [11] = molecular target: Fuc(a1-2)[Gal(a1-3)]Gal(b1-4)[Fuc(a1-3)]GlcNAc(b1-3)GalNAc
# Method in brief: as §1
# [12] = molecular target: Fuc(a1-2)[GalNAc(a1-3)]Gal(b1-4)GlcNAc(b1-2)Man
# Method in brief: as §1
# [13] = molecular target: Fuc(a1-2)[GalNAc(a1-3)]Gal(b1-4)GlcNAc(b1-3)[Fuc(a1-2)[GalNAc(a1-3)]Gal(b1-4)GlcNAc(b1-6)]GalNAc
# Method in brief: as §1
# [14] = molecular target: Fuc(a1-2)[GalNAc(a1-3)]Gal(b1-4)[Fuc(a1-3)]GlcNAc(b1-3)GalNAc
# Method in brief: as §1
# [15] = molecular target: Fuc(a1-3)[Gal(b1-4)]GlcNAc(b1-3)Gal(b1-4)[Fuc(a1-3)]GlcNAc(b1-3)Gal(b1-4)[Fuc(a1-3)]GlcNAc
# Method in brief: as §1
# [16] = molecular target: Fuc(a1-3)[Gal3S(b1-4)]GlcNAc6S
# Method in brief: as §1
# Gal(a1-3)Gal(b1-3)GlcNAc = molecular target: Gal(a1-3)Gal(b1-3)GlcNAc
# Method in brief: as §1
# [17] = molecular target: Gal(a1-3)Gal(b1-3)GlcNAc(b1-2)Man(a1-3)[Gal(a1-3)Gal(b1-3)GlcNAc(b1-2)Man(a1-6)]Man(b1-4)GlcNAc(b1-4)GlcNAc
# Method in brief: as §1
# Gal(b1-2)Gal = molecular target: Gal(b1-2)Gal
# Method in brief: as §1
# Gal(b1-3)Gal = molecular target: Gal(b1-3)Gal
# Method in brief: as §1
# [18] = molecular target: Gal(b1-3)GlcNAc(b1-3)Gal(b1-4)GlcNAc(b1-3)Gal(b1-4)GlcNAc(b1-2)[Gal(b1-3)GlcNAc(b1-3)Gal(b1-4)GlcNAc(b1-3)Gal(b1-4)GlcNAc(b1-6)]Man(a1-6)[Gal(b1-3)GlcNAc(b1-3)Gal(b1-4)GlcNAc(b1-3)Gal(b1-4)GlcNAc(b1-2)Man(a1-3)]Man(b1-4)GlcNAc(b1-4)[Fuc(a1-6)]GlcNAc
# Method in brief: as §1
# Gal(b1-3)GlcNAc6S = molecular target: Gal(b1-3)GlcNAc6S
# Method in brief: as §1
# [19] = molecular target: Gal(b1-3)[Fuc(a1-4)]GlcNAc(b1-2)Man(a1-3)[Gal(b1-3)[Fuc(a1-4)]GlcNAc(b1-2)Man(a1-6)]Man(b1-4)GlcNAc(b1-4)[Fuc(a1-6)]GlcNAc
# Method in brief: as §1
# [20] = molecular target: Gal(b1-4)GlcNAc(b1-2)[Gal(b1-4)GlcNAc(b1-4)]Man(a1-3)[Gal(b1-4)GlcNAc(b1-2)Man(a1-6)]Man(b1-4)GlcNAc(b1-4)GlcNAc
# Method in brief: as §1
# [21] = molecular target: Gal(b1-4)GlcNAc(b1-2)[Gal(b1-4)GlcNAc(b1-4)]Man(a1-3)[GlcNAc(b1-4)][Gal(b1-4)GlcNAc(b1-2)Man(a1-6)]Man(b1-4)GlcNAc(b1-4)GlcNAc
# Method in brief: as §1
# [22] = molecular target: Gal(b1-4)GlcNAc(b1-3)Gal(b1-3)GalNAc
# Method in brief: as §1
# [23] = molecular target: Gal(b1-4)GlcNAc(b1-3)Gal(b1-4)GlcNAc(b1-2)Man(a1-3)[Gal(b1-4)GlcNAc(b1-3)Gal(b1-4)GlcNAc(b1-2)Man(a1-6)]Man(b1-4)GlcNAc(b1-4)[Fuc(a1-6)]GlcNAc
# Method in brief: as §1
# [24] = molecular target: Gal(b1-4)GlcNAc(b1-3)Gal(b1-4)GlcNAc(b1-3)Gal(b1-4)GlcNAc(b1-3)Gal(b1-4)GlcNAc(b1-3)Gal(b1-4)GlcNAc(b1-2)[Gal(b1-4)GlcNAc(b1-3)Gal(b1-4)GlcNAc(b1-3)Gal(b1-4)GlcNAc(b1-3)Gal(b1-4)GlcNAc(b1-3)Gal(b1-4)GlcNAc(b1-6)]Man(a1-6)[Gal(b1-4)GlcNAc(b1-3)Gal(b1-4)GlcNAc(b1-3)Gal(b1-4)GlcNAc(b1-3)Gal(b1-4)GlcNAc(b1-3)Gal(b1-4)GlcNAc(b1-2)Man(a1-3)]Man(b1-4)GlcNAc(b1-4)[Fuc(a1-6)]GlcNAc
# Method in brief: as §1
# [25] = molecular target: Gal(b1-4)GlcNAc(b1-3)Gal(b1-4)GlcNAc(b1-3)[Gal(b1-4)GlcNAc(b1-3)Gal(b1-4)GlcNAc(b1-6)]GalNAc
# Method in brief: as §1
binder,measurement,setting,value
B1,glycan array binding signal (z-score),[1],1.63
same,glycan array binding signal (z-score),[2],0.514
same,glycan array binding signal (z-score),[3],1
same,glycan array binding signal (z-score),Fuc(a1-2)Gal(b1-4)GlcNAc,0.427
same,glycan array binding signal (z-score),[4],-0.455
same,glycan array binding signal (z-score),[5],-1.5
same,glycan array binding signal (z-score),[6],1.12
same,glycan array binding signal (z-score),Fuc(a1-2)Gal6S(b1-4)Glc,-0.521
same,glycan array binding signal (z-score),[7],0.17
same,glycan array binding signal (z-score),[8],0.093
same,glycan array binding signal (z-score),[9],2.01
same,glycan array binding signal (z-score),[10],-0.039
same,glycan array binding signal (z-score),[11],2.93
same,glycan array binding signal (z-score),[12],-0.751
same,glycan array binding signal (z-score),[13],0.092
same,glycan array binding signal (z-score),[14],-0.531
same,glycan array binding signal (z-score),[15],-0.559
same,glycan array binding signal (z-score),[16],2.08
same,glycan array binding signal (z-score),Gal(a1-3)Gal(b1-3)GlcNAc,-0.137
same,glycan array binding signal (z-score),[17],3.6
same,glycan array binding signal (z-score),Gal(b1-2)Gal,-1.18
same,glycan array binding signal (z-score),Gal(b1-3)Gal,-0.801
same,glycan array binding signal (z-score),[18],2.48
same,glycan array binding signal (z-score),Gal(b1-3)GlcNAc6S,1.23
same,glycan array binding signal (z-score),[19],2.15
same,glycan array binding signal (z-score),[20],-1.41
same,glycan array binding signal (z-score),[21],-0.683
same,glycan array binding signal (z-score),[22],0.068
same,glycan array binding signal (z-score),[23],0.671
same,glycan array binding signal (z-score),[24],2.8
same,glycan array binding signal (z-score),[25],2.55
